The source of these data is the supplement of paper PMC11732987, “Enantioselective OTUD7B fragment discovery through chemoproteomics screening and high-throughput optimisation” (Communications Chemistry, 2025).

Values without a mark were called inactive.

Holding throughout (test): log2 ratio of Biotin-Ahx-Ub-VS probe labelling (fragment/DMSO); higher = less target engagement (more negative = stronger competition), active = hit call of the paper (q ≤ 0.05, log2 ratio ≤ -1)
What all share (conditions): compound concentration: 200 uM; treatment time: 3 h

For test [1], the target named is UniProt O00507. The method in brief: (§1)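 Triplicate samples of HEK293T lysate, 495 µg each, received fragment at 200 µM or vehicle for 3 h, followed by Biotin-Ahx-Ub-VS (0.5 µM final) for 1 h. After NeutrAvidin enrichment of labelled DUBs and LysC/trypsin digestion, peptides were run by diaPASEF LC-MS/MS. The values are average log2 fragment/vehicle ratios from global-median-normalised Spectronaut label-free quantities, tested by unpaired t-test on proteins having ≥2 unique peptides.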

Test [2] has as its target UniProt P51784. The method in brief:
as §1

For test [3], the target named is T1, UniProt Q5T2D3.
T1 sequence (whole entry): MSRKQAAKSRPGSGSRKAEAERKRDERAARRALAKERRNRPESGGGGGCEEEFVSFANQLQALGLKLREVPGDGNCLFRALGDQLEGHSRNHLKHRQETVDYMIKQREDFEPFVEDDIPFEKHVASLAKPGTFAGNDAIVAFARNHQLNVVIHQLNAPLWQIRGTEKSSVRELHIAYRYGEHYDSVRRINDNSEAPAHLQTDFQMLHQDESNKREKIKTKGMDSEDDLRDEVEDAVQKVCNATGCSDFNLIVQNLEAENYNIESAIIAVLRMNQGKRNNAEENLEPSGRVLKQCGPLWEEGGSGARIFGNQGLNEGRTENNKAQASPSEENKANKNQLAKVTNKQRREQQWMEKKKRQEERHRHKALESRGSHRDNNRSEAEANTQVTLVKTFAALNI
The method in brief: as §1

Test [4] concerns the target T2, UniProt Q8TE49.
T2 sequence (whole entry): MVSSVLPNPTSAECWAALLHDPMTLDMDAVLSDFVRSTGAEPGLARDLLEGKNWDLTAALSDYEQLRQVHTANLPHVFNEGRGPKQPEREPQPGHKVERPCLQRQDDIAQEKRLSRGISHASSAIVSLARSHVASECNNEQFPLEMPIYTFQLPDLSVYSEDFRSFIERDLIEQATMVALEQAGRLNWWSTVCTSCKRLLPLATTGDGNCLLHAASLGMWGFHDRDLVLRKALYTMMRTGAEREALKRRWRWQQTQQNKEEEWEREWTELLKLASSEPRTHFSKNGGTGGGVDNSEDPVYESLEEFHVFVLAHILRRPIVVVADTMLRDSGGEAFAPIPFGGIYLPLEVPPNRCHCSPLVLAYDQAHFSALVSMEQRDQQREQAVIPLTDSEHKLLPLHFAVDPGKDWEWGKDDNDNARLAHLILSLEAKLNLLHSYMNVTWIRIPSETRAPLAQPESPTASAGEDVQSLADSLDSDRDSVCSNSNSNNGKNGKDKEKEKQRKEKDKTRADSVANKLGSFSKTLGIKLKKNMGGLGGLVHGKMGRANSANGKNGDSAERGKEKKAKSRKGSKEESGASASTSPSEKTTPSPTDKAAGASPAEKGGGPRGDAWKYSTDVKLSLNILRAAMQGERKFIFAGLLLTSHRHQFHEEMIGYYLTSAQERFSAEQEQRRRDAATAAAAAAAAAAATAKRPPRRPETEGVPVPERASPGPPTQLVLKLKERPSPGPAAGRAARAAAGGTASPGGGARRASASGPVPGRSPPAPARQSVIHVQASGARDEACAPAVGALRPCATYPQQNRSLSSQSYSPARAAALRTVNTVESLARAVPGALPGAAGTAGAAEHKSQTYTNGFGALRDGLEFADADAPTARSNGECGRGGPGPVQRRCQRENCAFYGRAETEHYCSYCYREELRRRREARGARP
In outline:
as §1

In test [5] the target is T3, UniProt Q9P2H5.
T3 sequence (whole entry): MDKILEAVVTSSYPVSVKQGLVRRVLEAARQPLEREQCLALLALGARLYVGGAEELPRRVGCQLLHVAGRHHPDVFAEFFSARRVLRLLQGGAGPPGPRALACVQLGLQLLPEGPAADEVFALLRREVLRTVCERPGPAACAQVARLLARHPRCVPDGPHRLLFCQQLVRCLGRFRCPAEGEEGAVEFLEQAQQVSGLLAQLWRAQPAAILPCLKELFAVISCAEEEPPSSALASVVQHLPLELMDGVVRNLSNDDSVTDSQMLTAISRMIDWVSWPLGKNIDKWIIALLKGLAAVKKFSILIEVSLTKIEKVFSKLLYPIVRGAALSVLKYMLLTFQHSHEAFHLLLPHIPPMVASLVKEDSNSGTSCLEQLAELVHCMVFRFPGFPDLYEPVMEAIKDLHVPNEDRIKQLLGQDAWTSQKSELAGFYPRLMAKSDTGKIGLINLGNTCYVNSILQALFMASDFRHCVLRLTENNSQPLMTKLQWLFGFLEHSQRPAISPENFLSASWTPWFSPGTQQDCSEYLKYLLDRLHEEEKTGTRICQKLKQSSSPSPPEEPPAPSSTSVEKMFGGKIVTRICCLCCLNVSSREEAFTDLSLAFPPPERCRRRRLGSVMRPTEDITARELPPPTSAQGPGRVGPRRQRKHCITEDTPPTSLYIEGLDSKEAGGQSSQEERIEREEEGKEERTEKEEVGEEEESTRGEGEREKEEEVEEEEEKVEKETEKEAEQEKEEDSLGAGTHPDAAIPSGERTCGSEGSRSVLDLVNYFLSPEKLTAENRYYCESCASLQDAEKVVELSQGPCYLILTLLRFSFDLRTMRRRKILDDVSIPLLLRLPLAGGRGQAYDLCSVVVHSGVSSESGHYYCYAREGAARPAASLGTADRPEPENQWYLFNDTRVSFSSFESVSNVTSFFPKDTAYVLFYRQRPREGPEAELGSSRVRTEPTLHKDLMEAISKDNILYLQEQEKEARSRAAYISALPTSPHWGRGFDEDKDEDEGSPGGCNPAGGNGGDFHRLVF
In outline:
as §1

Test [6] addresses T4, UniProt Q9UGI0.
T4 sequence (whole entry): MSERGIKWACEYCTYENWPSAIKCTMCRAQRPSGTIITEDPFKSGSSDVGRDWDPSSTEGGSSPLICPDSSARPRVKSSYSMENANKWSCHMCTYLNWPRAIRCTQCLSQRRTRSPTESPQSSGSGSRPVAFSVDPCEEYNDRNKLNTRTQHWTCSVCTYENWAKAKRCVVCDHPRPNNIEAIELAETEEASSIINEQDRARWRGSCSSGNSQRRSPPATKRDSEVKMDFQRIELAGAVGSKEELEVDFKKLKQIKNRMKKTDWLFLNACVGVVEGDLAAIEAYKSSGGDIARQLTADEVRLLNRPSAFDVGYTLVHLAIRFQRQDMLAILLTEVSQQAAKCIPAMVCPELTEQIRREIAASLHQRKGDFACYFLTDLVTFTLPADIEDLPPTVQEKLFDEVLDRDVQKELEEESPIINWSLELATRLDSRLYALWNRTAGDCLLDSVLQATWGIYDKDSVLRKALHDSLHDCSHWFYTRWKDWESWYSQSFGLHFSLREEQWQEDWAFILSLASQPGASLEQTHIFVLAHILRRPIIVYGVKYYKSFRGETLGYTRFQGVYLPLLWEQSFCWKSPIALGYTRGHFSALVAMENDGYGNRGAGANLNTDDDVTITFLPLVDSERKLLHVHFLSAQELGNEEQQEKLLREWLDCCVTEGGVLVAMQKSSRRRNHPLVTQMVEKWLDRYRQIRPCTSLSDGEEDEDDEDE
The method in brief: as §1

Test [7] has as its target T5, YOD1 (UniProt Q5VVQ6).
T5 sequence (whole entry): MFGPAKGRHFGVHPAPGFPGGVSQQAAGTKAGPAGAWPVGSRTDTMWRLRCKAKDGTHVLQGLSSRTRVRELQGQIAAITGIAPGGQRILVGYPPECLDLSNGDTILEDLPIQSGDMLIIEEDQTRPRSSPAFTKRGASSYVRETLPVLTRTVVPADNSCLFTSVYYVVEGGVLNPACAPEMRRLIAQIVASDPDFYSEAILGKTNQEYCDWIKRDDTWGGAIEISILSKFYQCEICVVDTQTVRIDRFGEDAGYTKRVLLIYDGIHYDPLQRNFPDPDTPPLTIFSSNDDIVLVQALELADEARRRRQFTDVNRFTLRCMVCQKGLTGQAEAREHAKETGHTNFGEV
The method in brief:
as §1

Sequence of UniProt P51784 (P51784 whole entry): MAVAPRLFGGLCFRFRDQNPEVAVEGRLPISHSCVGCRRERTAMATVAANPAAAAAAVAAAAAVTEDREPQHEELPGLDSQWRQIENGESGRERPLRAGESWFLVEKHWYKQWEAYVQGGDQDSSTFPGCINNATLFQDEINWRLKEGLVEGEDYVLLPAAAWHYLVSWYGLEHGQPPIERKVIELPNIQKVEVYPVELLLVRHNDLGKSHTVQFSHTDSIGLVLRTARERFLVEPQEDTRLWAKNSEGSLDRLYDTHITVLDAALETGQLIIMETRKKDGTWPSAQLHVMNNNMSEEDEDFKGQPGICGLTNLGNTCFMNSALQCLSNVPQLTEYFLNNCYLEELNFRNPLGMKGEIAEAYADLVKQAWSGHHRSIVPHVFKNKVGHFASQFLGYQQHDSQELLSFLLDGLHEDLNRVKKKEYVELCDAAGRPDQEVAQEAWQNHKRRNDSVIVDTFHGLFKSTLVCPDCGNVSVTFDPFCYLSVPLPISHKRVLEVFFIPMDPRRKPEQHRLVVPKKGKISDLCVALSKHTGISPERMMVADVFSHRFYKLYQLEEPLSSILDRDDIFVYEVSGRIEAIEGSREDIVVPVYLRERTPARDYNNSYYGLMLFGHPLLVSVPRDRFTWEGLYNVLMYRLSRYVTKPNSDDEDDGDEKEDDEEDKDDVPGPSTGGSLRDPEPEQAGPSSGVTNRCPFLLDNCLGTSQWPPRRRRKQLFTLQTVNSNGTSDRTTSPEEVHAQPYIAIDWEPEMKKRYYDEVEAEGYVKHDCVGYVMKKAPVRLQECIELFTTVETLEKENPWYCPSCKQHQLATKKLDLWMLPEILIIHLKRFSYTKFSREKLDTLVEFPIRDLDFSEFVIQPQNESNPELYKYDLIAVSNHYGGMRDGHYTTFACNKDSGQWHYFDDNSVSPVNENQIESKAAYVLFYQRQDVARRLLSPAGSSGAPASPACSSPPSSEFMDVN
Sequence of UniProt O00507 (O00507 whole entry, the tested form may be a part): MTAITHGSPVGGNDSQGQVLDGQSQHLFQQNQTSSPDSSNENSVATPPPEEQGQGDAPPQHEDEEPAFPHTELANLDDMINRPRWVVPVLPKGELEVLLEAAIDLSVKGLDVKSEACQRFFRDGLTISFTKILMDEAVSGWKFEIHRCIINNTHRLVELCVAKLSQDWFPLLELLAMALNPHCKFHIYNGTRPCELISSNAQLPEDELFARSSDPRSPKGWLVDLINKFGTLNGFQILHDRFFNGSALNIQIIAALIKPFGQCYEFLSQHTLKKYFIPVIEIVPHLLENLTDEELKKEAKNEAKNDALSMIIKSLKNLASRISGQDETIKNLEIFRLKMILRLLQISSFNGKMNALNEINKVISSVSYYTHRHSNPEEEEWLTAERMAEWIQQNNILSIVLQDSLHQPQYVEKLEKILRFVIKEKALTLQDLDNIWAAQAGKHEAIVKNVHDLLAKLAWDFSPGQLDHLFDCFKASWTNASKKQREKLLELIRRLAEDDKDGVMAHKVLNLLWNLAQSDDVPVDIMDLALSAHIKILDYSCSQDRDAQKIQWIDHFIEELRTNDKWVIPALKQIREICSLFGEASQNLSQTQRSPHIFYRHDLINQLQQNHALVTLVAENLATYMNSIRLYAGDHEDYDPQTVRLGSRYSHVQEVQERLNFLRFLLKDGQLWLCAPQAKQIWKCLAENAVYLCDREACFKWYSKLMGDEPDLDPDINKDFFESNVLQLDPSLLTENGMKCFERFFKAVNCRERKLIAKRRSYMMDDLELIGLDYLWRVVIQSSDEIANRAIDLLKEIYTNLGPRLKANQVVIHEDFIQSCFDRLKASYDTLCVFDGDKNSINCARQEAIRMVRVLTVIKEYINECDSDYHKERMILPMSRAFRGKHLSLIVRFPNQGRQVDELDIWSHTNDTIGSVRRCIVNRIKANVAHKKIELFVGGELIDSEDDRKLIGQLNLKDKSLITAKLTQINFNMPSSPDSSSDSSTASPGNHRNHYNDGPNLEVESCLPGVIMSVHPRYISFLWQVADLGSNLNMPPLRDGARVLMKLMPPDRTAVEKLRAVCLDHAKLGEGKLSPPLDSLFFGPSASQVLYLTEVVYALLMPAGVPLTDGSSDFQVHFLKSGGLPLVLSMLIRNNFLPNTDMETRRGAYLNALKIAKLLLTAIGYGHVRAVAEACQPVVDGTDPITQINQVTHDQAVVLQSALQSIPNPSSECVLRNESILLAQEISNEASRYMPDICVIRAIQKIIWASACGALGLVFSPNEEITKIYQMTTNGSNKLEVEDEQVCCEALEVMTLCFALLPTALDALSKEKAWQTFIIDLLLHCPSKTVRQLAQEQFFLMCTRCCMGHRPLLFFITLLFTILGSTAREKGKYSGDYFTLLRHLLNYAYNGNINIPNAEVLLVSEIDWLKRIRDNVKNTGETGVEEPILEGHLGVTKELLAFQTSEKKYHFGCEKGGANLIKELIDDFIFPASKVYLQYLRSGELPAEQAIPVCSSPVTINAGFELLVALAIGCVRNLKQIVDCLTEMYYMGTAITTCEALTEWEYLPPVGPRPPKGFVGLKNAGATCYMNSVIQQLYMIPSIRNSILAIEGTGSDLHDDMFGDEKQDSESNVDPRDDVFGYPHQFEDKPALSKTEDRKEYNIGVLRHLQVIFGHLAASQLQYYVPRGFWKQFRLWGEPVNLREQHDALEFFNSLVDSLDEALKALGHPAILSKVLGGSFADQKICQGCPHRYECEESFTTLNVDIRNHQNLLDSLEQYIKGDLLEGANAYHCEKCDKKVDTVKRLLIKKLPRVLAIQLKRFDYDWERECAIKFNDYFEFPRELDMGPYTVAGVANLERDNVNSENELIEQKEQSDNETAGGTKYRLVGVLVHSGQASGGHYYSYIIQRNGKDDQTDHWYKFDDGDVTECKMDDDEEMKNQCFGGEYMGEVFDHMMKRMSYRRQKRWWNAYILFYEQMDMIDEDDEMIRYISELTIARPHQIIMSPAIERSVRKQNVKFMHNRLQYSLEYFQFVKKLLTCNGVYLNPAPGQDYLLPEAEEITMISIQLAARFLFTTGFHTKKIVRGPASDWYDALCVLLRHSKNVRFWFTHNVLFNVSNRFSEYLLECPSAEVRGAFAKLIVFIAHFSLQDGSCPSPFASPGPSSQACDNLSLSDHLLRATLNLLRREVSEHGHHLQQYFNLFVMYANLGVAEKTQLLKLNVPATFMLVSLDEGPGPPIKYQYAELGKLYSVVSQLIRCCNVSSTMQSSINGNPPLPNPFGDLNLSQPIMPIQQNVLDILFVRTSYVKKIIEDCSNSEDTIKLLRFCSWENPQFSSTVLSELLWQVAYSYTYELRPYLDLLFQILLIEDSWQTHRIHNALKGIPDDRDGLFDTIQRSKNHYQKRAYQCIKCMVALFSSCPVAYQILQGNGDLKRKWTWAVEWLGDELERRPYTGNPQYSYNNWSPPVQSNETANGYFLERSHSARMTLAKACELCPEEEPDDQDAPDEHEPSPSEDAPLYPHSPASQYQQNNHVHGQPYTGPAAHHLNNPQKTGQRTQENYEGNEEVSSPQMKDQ

Take `O=C(CCl)NC1CCN(C(=O)C2CCCCC2)CC1`: the “log2 ratio of Biotin-Ahx-Ub-VS probe labelling” value (shortened to “log2 ratio”) is -0.257 in test [1]; 0.122 in test [2]; 0.0478 in test [3]; -0.283 in test [4]; 0.125 in test [5]; -0.0541 in test [6]. Moreover, the “log2 ratio” value in test [7] is -0.0714.

In the case of `Cc1noc(C)c1CNC(=O)CCl`, the “log2 ratio” value was -0.346 in test [1]; -0.582 in test [2]; -0.715 in test [3]; -1.28 (active) in test [4]; -0.835 in test [5]; -1.01 (active) in test [6]. Besides, in test [7], the “log2 ratio” value was -0.752.

For the compound `Cc1ncc2c(n1)CCN(C(=O)CCl)C2`, the “log2 ratio” value is 0.136 in test [1]; 0.000874 in test [2]; -0.239 in test [3]; -0.624 in test [4]; -0.422 in test [5]; -0.458 in test [6]. The “log2 ratio” value in test [7] is 0.165.

In the case of `Cc1nc(-c2cccc(NC(=O)CCl)c2)cs1`, the “log2 ratio” value in test [1] is -0.692; in test [2] it was -0.269; in test [3], -0.317; in test [4] it was -0.655; in test [5] it was -0.193; in test [6], -1.43 (active). The “log2 ratio” value in test [7] is -0.369.

As to `CN(Cc1nc2ccccc2[nH]1)C(=O)CCl.Cl`, the “log2 ratio” value is -0.702 in test [1]; 0.00766 in test [2]; -0.19 in test [3]; -0.268 in test [4]; 0.121 in test [5]; -0.937 in test [6]. Further, the “log2 ratio” value in test [7] was 0.0427.

As to `O=C(CCl)N1CCC[C@@H]1c1ccon1`, the “log2 ratio” value in test [1] was -0.592; in test [2] it was -0.16; in test [3] it was -0.395; in test [4], -0.398; in test [5], -0.248; in test [6], -0.626. Besides, in test [7], the “log2 ratio” value was -0.749.

As for `O=C(CCl)Nc1ccccc1C(F)(F)F`, the “log2 ratio” value is -0.463 in test [1]; -0.127 in test [2]; -0.319 in test [3]; -0.411 in test [4]; 0.0663 in test [5]; -0.466 in test [6]. The “log2 ratio” value in test [7] is -0.621.

Consider `O=C(CCl)N1CCc2nc[nH]c2C1c1ccc(Cl)cc1` (stereo not given), for which the “log2 ratio” value in test [1] is -0.893; in test [2] it was 0.194; in test [3], -0.0219; in test [4], -1.15 (active); in test [5], -0.000874; in test [6], -1.05 (active). Moreover, in test [7], the “log2 ratio” value was -0.117.

Consider `C[C@@H](NC(=O)CCl)c1cccc(C#N)c1`, for which the “log2 ratio” value in test [1] is -0.38; in test [2], 0.045; in test [3], -0.157; in test [4] it was -0.912; in test [5] it was -0.136; in test [6], -0.111. In addition, in test [7], the “log2 ratio” value was -0.0878.

Consider `CCN(Cc1ccc(C#N)cc1F)C(=O)CCl`, for which the “log2 ratio” value in test [1] is -0.396; in test [2], -0.331; in test [3], -0.313; in test [4], -0.525; in test [5] it was -0.207; in test [6] it was -1.27 (active). In addition, the “log2 ratio” value in test [7] is -0.251.
